# Values without a mark were called inactive.
# Columns and labels:
# Assay in all cases: log2 ratio of Biotin-Ahx-Ub-VS probe labelling (fragment/DMSO); higher = less target engagement (more negative = stronger competition), active = hit call of the paper (q ≤ 0.05, log2 ratio ≤ -1)
# Details in all cases: compound concentration: 200 uM; treatment time: 3 h
# ALG13 = molecular target: T1, ALG13 (UniProt Q9NP73)
# T1 sequence (whole entry): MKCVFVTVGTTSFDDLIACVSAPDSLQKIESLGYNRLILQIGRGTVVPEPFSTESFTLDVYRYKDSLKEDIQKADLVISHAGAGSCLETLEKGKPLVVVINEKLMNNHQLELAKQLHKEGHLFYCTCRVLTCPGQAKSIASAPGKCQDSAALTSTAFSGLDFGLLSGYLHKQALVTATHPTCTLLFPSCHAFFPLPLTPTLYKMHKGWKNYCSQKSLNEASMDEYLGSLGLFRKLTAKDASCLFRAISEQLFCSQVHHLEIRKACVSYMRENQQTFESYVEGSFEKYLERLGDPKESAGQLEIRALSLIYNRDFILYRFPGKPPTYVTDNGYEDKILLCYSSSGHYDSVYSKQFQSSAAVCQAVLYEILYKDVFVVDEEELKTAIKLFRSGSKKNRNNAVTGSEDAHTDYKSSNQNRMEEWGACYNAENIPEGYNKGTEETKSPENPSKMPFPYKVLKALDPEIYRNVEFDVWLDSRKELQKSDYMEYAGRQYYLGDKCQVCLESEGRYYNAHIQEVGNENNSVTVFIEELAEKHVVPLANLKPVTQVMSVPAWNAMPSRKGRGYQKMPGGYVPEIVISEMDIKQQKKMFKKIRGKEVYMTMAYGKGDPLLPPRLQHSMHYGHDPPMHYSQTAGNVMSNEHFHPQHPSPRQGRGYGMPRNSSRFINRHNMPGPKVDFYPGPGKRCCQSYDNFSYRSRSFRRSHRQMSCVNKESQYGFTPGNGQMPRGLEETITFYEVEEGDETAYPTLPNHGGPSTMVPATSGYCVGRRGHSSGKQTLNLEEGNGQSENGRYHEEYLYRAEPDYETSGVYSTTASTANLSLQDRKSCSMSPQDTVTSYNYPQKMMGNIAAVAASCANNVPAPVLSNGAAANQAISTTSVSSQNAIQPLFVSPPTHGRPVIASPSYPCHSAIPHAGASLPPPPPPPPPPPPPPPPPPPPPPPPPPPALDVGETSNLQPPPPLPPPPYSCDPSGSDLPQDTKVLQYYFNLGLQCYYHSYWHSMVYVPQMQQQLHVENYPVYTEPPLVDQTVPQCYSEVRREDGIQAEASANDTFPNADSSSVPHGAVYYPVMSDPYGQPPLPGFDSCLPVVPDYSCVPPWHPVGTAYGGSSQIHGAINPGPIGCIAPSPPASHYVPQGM
# How it was run: (§1)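 Using Biotin-Ahx-Ub-VS at 0.5 µM final for 1 h, DUBs were labelled in HEK293T lysate (495 µg per sample) that had first been treated in triplicate with fragment at 200 µM or vehicle for 3 h. NeutrAvidin enrichment, LysC and trypsin digestion and diaPASEF LC-MS/MS followed. Spectronaut label-free quantities were global-median-normalised. Values are average log2 fragment/vehicle ratios by unpaired t-test, using proteins with ≥2 unique peptides.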
# ATXN3 = ATXN3 (UniProt P54252)
# How it was run: as §1
# BAP1 = molecular target: T2, BAP1 (UniProt Q92560)
# T2 sequence (whole entry): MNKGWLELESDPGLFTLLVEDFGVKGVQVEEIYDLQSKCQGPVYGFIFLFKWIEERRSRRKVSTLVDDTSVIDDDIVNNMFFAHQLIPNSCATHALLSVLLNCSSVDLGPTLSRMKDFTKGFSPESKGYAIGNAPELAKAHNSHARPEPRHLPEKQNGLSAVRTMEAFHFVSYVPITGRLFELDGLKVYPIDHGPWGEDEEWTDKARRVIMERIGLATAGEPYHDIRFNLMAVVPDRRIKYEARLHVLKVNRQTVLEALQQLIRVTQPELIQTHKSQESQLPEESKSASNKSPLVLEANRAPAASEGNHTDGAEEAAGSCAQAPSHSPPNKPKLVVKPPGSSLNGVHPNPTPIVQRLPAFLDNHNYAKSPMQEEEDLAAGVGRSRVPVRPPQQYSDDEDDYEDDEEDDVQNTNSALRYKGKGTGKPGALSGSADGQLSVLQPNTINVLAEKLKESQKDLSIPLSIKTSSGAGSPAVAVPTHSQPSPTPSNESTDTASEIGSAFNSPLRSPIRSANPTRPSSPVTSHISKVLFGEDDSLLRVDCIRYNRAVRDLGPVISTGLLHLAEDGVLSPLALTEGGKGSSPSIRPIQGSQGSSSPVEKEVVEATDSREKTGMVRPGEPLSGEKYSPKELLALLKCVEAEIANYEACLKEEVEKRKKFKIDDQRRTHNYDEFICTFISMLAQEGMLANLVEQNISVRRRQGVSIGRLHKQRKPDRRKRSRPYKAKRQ
# How it was run: as §1
# EIF3F = EIF3F (UniProt O00303)
# How it was run: as §1
# EIF3H = EIF3H (UniProt O15372)
# How it was run: as §1
# FAM105A = molecular target: T3, FAM105A (UniProt Q9NUU6)
# T3 sequence (whole entry): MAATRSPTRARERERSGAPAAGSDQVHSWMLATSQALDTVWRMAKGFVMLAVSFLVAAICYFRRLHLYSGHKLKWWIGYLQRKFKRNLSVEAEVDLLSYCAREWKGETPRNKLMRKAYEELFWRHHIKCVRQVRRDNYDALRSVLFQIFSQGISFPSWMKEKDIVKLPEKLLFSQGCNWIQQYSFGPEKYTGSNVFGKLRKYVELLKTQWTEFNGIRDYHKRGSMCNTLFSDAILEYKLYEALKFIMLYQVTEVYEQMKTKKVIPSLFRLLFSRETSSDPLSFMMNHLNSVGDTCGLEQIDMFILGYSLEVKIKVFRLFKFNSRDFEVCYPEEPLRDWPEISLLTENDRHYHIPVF
# How it was run: as §1
# OTUB1 = OTUB1 (UniProt Q96FW1)
# How it was run: as §1
# OTUD4 = molecular target: T4, OTUD4 (UniProt Q01804)
# T4 sequence (whole entry): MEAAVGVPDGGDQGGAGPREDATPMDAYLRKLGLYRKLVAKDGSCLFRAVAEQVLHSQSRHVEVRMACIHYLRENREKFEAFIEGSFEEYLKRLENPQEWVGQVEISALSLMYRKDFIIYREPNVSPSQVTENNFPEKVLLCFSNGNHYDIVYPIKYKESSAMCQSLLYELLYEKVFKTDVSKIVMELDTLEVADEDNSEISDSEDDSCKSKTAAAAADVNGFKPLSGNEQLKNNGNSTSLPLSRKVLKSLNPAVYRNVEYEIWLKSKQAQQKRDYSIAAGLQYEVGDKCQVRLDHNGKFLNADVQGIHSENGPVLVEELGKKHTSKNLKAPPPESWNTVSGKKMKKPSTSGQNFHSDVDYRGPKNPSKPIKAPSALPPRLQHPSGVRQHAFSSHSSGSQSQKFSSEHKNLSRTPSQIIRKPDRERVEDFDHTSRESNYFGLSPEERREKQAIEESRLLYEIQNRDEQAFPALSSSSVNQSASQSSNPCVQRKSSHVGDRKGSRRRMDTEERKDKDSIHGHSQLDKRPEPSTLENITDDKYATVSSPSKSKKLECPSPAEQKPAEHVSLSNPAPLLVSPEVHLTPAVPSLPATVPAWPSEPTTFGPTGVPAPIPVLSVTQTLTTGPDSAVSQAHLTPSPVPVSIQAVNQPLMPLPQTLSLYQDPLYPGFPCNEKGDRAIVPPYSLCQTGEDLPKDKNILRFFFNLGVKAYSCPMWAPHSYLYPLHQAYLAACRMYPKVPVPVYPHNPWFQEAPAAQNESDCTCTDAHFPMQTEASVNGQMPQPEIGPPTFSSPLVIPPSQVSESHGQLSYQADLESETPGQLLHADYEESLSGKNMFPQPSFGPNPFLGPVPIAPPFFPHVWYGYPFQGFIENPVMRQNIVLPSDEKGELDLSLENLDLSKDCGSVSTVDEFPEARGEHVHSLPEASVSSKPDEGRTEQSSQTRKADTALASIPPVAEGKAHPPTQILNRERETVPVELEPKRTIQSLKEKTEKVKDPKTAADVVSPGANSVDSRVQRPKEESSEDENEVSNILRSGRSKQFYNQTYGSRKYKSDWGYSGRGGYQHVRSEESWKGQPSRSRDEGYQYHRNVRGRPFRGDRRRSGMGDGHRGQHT
# How it was run: as §1
# OTUD5 = molecular target: T5, OTUD5 (UniProt Q96G74)
# T5 sequence (whole entry): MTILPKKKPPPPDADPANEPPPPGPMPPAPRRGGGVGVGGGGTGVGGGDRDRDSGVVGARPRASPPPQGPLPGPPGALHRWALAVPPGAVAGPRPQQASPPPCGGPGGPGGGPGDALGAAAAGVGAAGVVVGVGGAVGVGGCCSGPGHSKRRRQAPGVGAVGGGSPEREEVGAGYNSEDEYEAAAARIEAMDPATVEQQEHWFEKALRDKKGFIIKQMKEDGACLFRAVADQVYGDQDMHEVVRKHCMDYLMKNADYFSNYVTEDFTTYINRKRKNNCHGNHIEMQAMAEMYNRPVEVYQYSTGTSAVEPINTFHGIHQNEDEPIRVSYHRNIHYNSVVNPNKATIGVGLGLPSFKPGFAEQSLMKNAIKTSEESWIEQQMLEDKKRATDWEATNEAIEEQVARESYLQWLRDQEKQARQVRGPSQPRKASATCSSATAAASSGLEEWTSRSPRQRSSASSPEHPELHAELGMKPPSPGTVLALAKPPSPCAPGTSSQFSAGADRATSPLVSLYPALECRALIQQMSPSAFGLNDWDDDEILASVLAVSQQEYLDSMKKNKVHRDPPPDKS
# How it was run: as §1
# Chain of EIF3H (O15372 whole entry): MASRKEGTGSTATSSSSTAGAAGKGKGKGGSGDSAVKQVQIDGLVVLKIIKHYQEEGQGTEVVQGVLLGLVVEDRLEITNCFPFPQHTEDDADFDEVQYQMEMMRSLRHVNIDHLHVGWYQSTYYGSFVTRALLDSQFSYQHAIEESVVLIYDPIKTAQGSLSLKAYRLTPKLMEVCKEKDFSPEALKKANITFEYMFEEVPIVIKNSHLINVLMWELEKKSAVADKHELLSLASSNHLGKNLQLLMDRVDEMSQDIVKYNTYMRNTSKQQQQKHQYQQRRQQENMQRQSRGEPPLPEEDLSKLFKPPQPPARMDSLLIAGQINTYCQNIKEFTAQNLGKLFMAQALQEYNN
# Chain of EIF3F (O00303 whole entry): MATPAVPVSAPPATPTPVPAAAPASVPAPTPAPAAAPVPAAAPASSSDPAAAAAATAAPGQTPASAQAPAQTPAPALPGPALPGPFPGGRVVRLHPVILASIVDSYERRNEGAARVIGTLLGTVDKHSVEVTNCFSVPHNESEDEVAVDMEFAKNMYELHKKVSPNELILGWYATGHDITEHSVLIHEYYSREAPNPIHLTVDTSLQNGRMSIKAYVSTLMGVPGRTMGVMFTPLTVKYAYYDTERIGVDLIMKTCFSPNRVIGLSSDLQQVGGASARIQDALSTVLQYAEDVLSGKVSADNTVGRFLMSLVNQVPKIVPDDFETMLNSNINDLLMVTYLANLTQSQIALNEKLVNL
# Chain of OTUB1 (Q96FW1 whole entry): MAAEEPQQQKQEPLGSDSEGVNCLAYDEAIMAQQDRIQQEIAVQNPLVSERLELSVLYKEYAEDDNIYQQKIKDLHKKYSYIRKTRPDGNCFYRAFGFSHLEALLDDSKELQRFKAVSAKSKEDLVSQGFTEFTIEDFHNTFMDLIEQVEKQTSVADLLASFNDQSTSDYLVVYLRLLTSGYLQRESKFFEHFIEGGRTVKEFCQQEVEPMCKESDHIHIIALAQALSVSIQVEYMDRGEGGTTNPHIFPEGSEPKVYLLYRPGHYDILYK
# Chain of ATXN3 (P54252 whole entry): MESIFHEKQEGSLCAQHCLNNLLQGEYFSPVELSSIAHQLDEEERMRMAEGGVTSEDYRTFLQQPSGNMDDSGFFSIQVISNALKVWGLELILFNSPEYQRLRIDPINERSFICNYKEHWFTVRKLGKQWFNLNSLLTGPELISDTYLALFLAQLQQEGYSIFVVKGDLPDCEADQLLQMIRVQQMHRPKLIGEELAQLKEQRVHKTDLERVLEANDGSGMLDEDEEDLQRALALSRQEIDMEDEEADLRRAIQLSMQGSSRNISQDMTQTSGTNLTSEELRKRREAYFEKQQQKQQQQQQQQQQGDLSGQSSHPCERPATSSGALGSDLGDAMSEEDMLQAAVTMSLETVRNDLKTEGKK
structure (smiles),measurement,setting,value
CC(NC(=O)CCl)c1cccc(Cl)c1 (centres undefined),log2 ratio of Biotin-Ahx-Ub-VS probe labelling,ALG13,0.0326
same,log2 ratio of Biotin-Ahx-Ub-VS probe labelling,ATXN3,-0.401
same,log2 ratio of Biotin-Ahx-Ub-VS probe labelling,BAP1,-3.17 (active)
same,log2 ratio of Biotin-Ahx-Ub-VS probe labelling,EIF3F,0.0315
same,log2 ratio of Biotin-Ahx-Ub-VS probe labelling,EIF3H,0.0634
same,log2 ratio of Biotin-Ahx-Ub-VS probe labelling,FAM105A,-0.0535
same,log2 ratio of Biotin-Ahx-Ub-VS probe labelling,OTUB1,0.0729
same,log2 ratio of Biotin-Ahx-Ub-VS probe labelling,OTUD4,-0.705
same,log2 ratio of Biotin-Ahx-Ub-VS probe labelling,OTUD5,-0.433

# Source: the supplement of paper PMC11732987, “Enantioselective OTUD7B fragment discovery through chemoproteomics screening and high-throughput optimisation” (Communications Chemistry, 2025)
